Measurements published in PubChem BioAssay (EPA / NIEHS).
Active and inactive are the calls of the source. How the source made its calls: active means hit-call score of the fitted dose curve at least 0.9, where 1 is the maximum; inactive means score below 0.9.

Columns and labels:
[1] = read-out: Tissue plasminogen activator (tPA), PLAT (gene 5327); assay: BSK_BE3C_tPA: BioMAP Diversity Plus: BE3C Assay for Tissue plasminogen activator (tPA) Biomarker Activity (AID 2283041); settings: primary human bronchial epithelial cells; actives raise or lower the signal
In short: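 ELISA read-out of tPA on human primary bronchial epithelial cells, 24 h post-dosing; bidirectional fit vs DMSO negative control/baseline.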

[2] = read-out: Interleukin-8 (IL8), CXCL8 (gene 3576); assay: BSK_CASM3C_IL8: BioMAP Diversity Plus: CASM3C Assay for Interleukin-8 (IL8) Biomarker Activity (AID 2283042); settings: primary human coronary artery smooth muscle cells; actives raise or lower the signal;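 further: IL-8 protein level quantified by ELISA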
[3] = read-out: Human Leukocyte Antigen - DR isotype (HLADR), HLA-DRA (gene 3122); assay: BSK_CASM3C_HLADR: BioMAP Diversity Plus: CASM3C Assay for Human Leukocyte Antigen - DR isotype (HLADR) Biomarker Activity (AID 2283043); settings: primary human coronary artery smooth muscle cells; actives raise or lower the signal;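 further: cell-surface HLA-DR protein level quantified by ELISA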
[4] = read-out: Macrophage colony-stimulating factor (MCSF), CSF1 (gene 1435); assay: BSK_CASM3C_MCSF: BioMAP Diversity Plus: CASM3C Assay for Macrophage colony-stimulating factor (MCSF) Biomarker Activity (AID 2283044); settings: primary human coronary artery smooth muscle cells; actives raise or lower the signal;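 further: M-CSF protein amount quantified by ELISA after 24 h exposure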
[5] = read-out: Low-density lipoprotein receptor (LDLR), LDLR (gene 3949); assay: BSK_CASM3C_LDLR: BioMAP Diversity Plus: CASM3C Assay for Low-density lipoprotein receptor (LDLR) Biomarker Activity (AID 2283045); settings: primary human coronary artery smooth muscle cells; actives raise or lower the signal;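 further: LDLR protein level on the cell surface quantified by ELISA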
[6] = read-out: Monocyte Chemoattractant Protein-1 (MCP1), CCL2 (gene 6347); assay: BSK_CASM3C_MCP1: BioMAP Diversity Plus: CASM3C Assay for Monocyte Chemoattractant Protein-1 (MCP1) Biomarker Activity (AID 2283046); settings: primary human coronary artery smooth muscle cells; actives raise or lower the signal;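 further: MCP-1 level quantified by ELISA 24 h after dosing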
[7] = BSK_CASM3C_Proliferation: Cell Proliferation Assessment in the BioMAP Diversity Plus: CASM3C Assay (AID 2283047); settings: primary human coronary artery smooth muscle cells;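 further: sulforhodamine B total protein stain as relative cell number at 560 nm; sub-confluent cells exposed 48 h before staining; fitted both ways against DMSO so gain or loss of cell number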
[8] = read-out: Monokine induced gamma interferon (MIG), CXCL9 (gene 4283); assay: BSK_CASM3C_MIG: BioMAP Diversity Plus: CASM3C Assay for Monokine induced gamma interferon (MIG) Biomarker Activity (AID 2283048); settings: primary human coronary artery smooth muscle cells; actives raise or lower the signal;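 further: MIG protein level measured by ELISA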
[9] = read-out: serum amyloid A (SAA), SAA1 (gene 6288); assay: BSK_CASM3C_SAA: BioMAP Diversity Plus: CASM3C Assay for serum amyloid A (SAA) Biomarker Activity (AID 2283049); settings: primary human coronary artery smooth muscle cells; actives raise or lower the signal;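 further: SAA protein level quantified by ELISA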
[10] = BSK_CASM3C_SRB: Viability Assessment in the BioMAP Diversity Plus: CASM3C Assay (AID 2283050); settings: primary human coronary artery smooth muscle cells;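 further: total protein by SRB staining as cytotoxicity measure in parallel cultures; cells exposed to compound for 24 h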
[11] = read-out: Thrombomodulin, THBD (gene 7056); assay: BSK_CASM3C_Thrombomodulin: BioMAP Diversity Plus: CASM3C Assay for Thrombomodulin Biomarker Activity (AID 2283051); settings: primary human coronary artery smooth muscle cells; actives raise or lower the signal;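 further: thrombomodulin protein level measured by ELISA 24 h after dosing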
[12] = read-out: Tissue Factor, F3 (gene 2152); assay: BSK_CASM3C_TissueFactor: BioMAP Diversity Plus: CASM3C Assay for Tissue Factor Biomarker Activity (AID 2283052); settings: primary human coronary artery smooth muscle cells; actives raise or lower the signal;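 further: cell surface tissue factor protein level read by ELISA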
[13] = read-out: Interferon-gamma inducible Protein 10 (IP10), CXCL10 (gene 3627); assay: BSK_hDFCGF_IP10: BioMAP Diversity Plus: hDFCGF Assay for Interferon-gamma inducible Protein 10 (IP10) Biomarker Activity (AID 2283053); settings: primary human foreskin fibroblasts; actives raise or lower the signal
In short: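 ELISA read-out of IP-10 (CXCL10) from primary human skin fibroblasts, 24 h after compound addition. Gain or loss of signal versus DMSO baseline, bidirectional curve fitting.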

[14] = read-out: Urokinase-type plasminogen activator receptor (uPAR), PLAUR (gene 5329); assay: BSK_CASM3C_uPAR: BioMAP Diversity Plus: CASM3C Assay for Urokinase-type plasminogen activator receptor (uPAR) Biomarker Activity (AID 2283054); settings: primary human coronary artery smooth muscle cells; actives raise or lower the signal;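 further: cell-surface uPAR protein level quantified by ELISA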
[15] = read-out: Vascular cell adhesion molecule 1 (VCAM1), VCAM1 (gene 7412); assay: BSK_CASM3C_VCAM1: BioMAP Diversity Plus: CASM3C Assay for Vascular cell adhesion molecule 1 (VCAM1) Biomarker Activity (AID 2283055); settings: primary human coronary artery smooth muscle cells; actives raise or lower the signal;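 further: VCAM-1 protein level quantified by ELISA on the cells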
[16] = read-out: Collagen III, COL3A1 (gene 1281); assay: BSK_hDFCGF_CollagenIII: BioMAP Diversity Plus: hDFCGF Assay for Collagen III Biomarker Activity (AID 2283056); settings: primary human foreskin fibroblasts; actives raise or lower the signal
In short: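 Human foreskin primary fibroblasts were exposed to test chemicals for 24 h, after which collagen III was quantified by ELISA. Activity was fitted bidirectionally against DMSO as negative control and baseline.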

[17] = read-out: Epidermal growth factor receptor (EGFR), EGFR (gene 1956); assay: BSK_hDFCGF_EGFR: BioMAP Diversity Plus: hDFCGF Assay for Epidermal growth factor receptor (EGFR) Biomarker Activity (AID 2283057); settings: primary human foreskin fibroblasts; actives raise or lower the signal
In short: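 ELISA readout of EGFR on human dermal fibroblasts (primary foreskin cells), 24 h post-dosing; bidirectional curve fit vs DMSO baseline, gain or loss of signal scored.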

[18] = read-out: Interleukin-8 (IL8), CXCL8 (gene 3576); assay: BSK_hDFCGF_IL8: BioMAP Diversity Plus: hDFCGF Assay for Interleukin-8 (IL8) Biomarker Activity (AID 2283058); settings: primary human foreskin fibroblasts; actives raise or lower the signal
In short: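 hDFCGF human dermal fibroblasts; 24 h chemical exposure; IL-8 by ELISA; bidirectional curve fit vs DMSO baseline; gain or loss of signal scored.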

[19] = BSK_hDFCGF_Proliferation: Cell Proliferation Assessment in the BioMAP Diversity Plus: hDFCGF Assay (AID 2283059); settings: primary human foreskin fibroblasts;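 further: curves fitted for both rise and fall of signal versus DMSO baseline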
In short: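 Total protein read at 560 nm after 0.1% SRB staining of TCA-fixed human skin fibroblasts, […]. Activity is fitted in both directions relative to DMSO as baseline.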

[20] = read-out: Macrophage colony-stimulating factor (MCSF), CSF1 (gene 1435); assay: BSK_hDFCGF_MCSF: BioMAP Diversity Plus: hDFCGF Assay for Macrophage colony-stimulating factor (MCSF) Biomarker Activity (AID 2283060); settings: primary human foreskin fibroblasts; actives raise or lower the signal
In short: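 Human foreskin primary fibroblasts were treated with test chemical for 24 h, and M-CSF was then measured by ELISA. Data were fitted bidirectionally against DMSO as the negative control and activity baseline.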

Measured: AC50

CCCCCCCCCC[N+](C)(C)CCCCCCCCCC
active: [1] 3.61 µM | [2] 5.54 µM | [3] 4.72 µM | [4] 3.08 µM | [5] 5.09 µM | [6] 4.41 µM | [7] 2.67 µM | [8] 8.03 µM | [9] 5.46 µM | [10] 5.43 µM | [12] 1.69 µM | [13] 2.44 µM | [14] 3.56 µM | [15] 5.15 µM | [16] 1.76 µM | [17] 1.22 µM | [18] 3.01 µM | [19] 0.154 µM | [20] 2.04 µM
inactive: [11]

Sc1ccccc1
inactive: [1] | [2] | [3] | [4] | [5] | [6] | [7] | [8] | [9] | [10] | [11] | [12] | [13] | [14] | [15] | [16] | [17] | [18] | [19] | [20]

CC(C)(c1ccccc1)c1ccc(O)cc1
inactive: [2] | [4] | [5] | [6] | [8] | [9] | [12] | [14] | [17]
active: [1] 29.3 µM | [3] 32.3 µM | [7] 30.5 µM | [10] 29.5 µM | [11] 20 µM | [13] 34.1 µM | [15] 28.6 µM | [16] 32.2 µM | [18] 30.8 µM | [19] 29.3 µM | [20] 30.7 µM

CC1=C2C[C@H]3[C@@H](CC=C4C[C@@H](O)CC[C@@]43C)[C@@H]2CC[C@]12O[C@@H]1C[C@H](C)CN[C@H]1[C@H]2C
inactive: [1] | [2] | [3] | [4] | [6] | [7] | [8] | [9] | [10] | [11] | [12] | [13] | [14] | [15] | [16] | [17] | [18] | [19] | [20]
active: [5] 2.8 µM

Clc1ccc(C(c2ccccc2Cl)C(Cl)(Cl)Cl)cc1 (stereo unspecified)
inactive: [1] | [2] | [8] | [12] | [17]
active: [3] 17.6 µM | [4] 13.8 µM | [5] 14.3 µM | [6] 23.7 µM | [7] 20.1 µM | [10] 22.8 µM | [11] 19.6 µM | [13] 7.73 µM | [14] 25.6 µM | [15] 11.7 µM | [16] 6.51 µM | [18] 10.8 µM | [19] 6.94 µM

CCCN(CCC)N=O
inactive: [1] | [2] | [4] | [5] | [6] | [7] | [8] | [9] | [10] | [11] | [12] | [13] | [14] | [15] | [16] | [17] | [18] | [19]
